Compounds without any hit were thinned out: in the full panel of roughly 83,000, 20% have a hit.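 How to read the values: 0–100, growth inhibition (40 = 60% inhibited); 0, no net growth; -100 to 0, cell death (-40 = 40% of starting cells died; -100 = all dead).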 Values without a mark were called inactive. Activity calls are given as the source filed them. Rule for the calls: active = growth percent below 10; inactive = the rest.
How the values were obtained:
Test in all cases: NCI-60 one-dose screen, 48 h (100 = growth as untreated, 0 = no growth, -100 = all killed)
Details in all cases: 10 µM unless noted
DU-145 prostate = system: DU-145 prostate
K-562 leukemia = system: K-562 leukemia
MALME-3M melanoma = system: MALME-3M melanoma
MDA-MB-231 breast = system: MDA-MB-231 breast
RXF 393 renal = system: RXF 393 renal
SF-268 CNS = system: SF-268 CNS
SF-295 CNS = system: SF-295 CNS
SF-539 CNS = system: SF-539 CNS
UACC-257 melanoma = system: UACC-257 melanoma
M14 melanoma = system: M14 melanoma
HCT-15 colon = system: HCT-15 colon
HT29 colon = system: HT29 colon
SNB-75 CNS = system: SNB-75 CNS
SNB-19 CNS = system: SNB-19 CNS
U251 CNS = system: U251 CNS
PC-3 prostate = system: PC-3 prostate
SK-MEL-5 melanoma = system: SK-MEL-5 melanoma
UACC-62 melanoma = system: UACC-62 melanoma
LOX IMVI melanoma = system: LOX IMVI melanoma
SK-MEL-28 melanoma = system: SK-MEL-28 melanoma

Row | Structure (SMILES) | growth (DU-145 prostate) | growth (K-562 leukemia) | growth (MALME-3M melanoma) | growth (MDA-MB-231 breast) | growth (RXF 393 renal) | growth (SF-268 CNS) | growth (SF-295 CNS) | growth (SF-539 CNS) | growth (UACC-257 melanoma) | growth (M14 melanoma) | growth (HCT-15 colon) | growth (HT29 colon) | growth (SNB-75 CNS) | growth (SNB-19 CNS) | growth (U251 CNS) | growth (PC-3 prostate) | growth (SK-MEL-5 melanoma) | growth (UACC-62 melanoma) | growth (LOX IMVI melanoma) | growth (SK-MEL-28 melanoma)
1 | CCN(CC)S(=O)(=O)c1ccc(S(=O)(=O)N2CCC[C@@H](C(=O)N3CCN(c4nc(C(C)C)no4)CC3)C2)cc1 | 62.6% | 30.9% | 85.3% | 81.3% | 64.5% | 69% | 52.8% | 74.3% | 45.1% | 78.8% | 92.2% | 87.8% | 56.4% | 64.2% | 85.3% | 76.2% | 17.2% | 59.7% | 54% | 91%
2 | N=C(N)c1ccc(-c2ccc(-c3ccc(Cl)c(Cl)c3)s2)nc1 | -76.5% (active) | -23.4% (active) | 60.5% | -27.1% (active) | 79.5% | 46.8% | 0.36% (active) | 23.1% | 87.9% | 36.1% | -71.9% (active) | 5.19% (active) | 84.8% | 11.7% | -55.7% (active) | -16.9% (active) | 91.3% | 81% | -88.6% (active) | 107%
3 | Nc1c(C(=O)Nc2ccccc2C(F)(F)F)sc2nc3c(cc12)CCC3 | 108% | 94.4% | 99.8% | 92% | 84.6% | 106% | 95.1% | 100% | 101% | 113% | 97.3% | 94.3% | 97.4% | 98.4% | 93.9% | 100% | 98.6% | 81% | 110% | 94.5%
4 | COc1cc2oc(-c3cccc(NC(=O)c4ccccc4)c3)cc(=O)c2c(OC)c1OC | 85.5% | 43.1% | 86.8% | 74.7% | 74.4% | 72.3% | 77.8% | 67.8% | 99.7% | 75.3% | 65.2% | 77.1% | 77.4% | 91.4% | 83.7% | 53.1% | 63.2% | 66.8% | 61.7% | 73.2%
5 | O=C(CN1C(=O)S/C(=C\C(Cl)=C\c2ccccc2)C1=O)NCCc1ccc(O)cc1 | 18.2% | 10.1% | 52.1% | 30.4% | -22.7% (active) | 60.7% | 44% | 15.6% | 60.9% | -26.7% (active) | 0.727% (active) | 16.6% | 22% | 34.3% | 19.3% | 24.7% | 46% | 8.67% (active) | -51.5% (active) | 20.7%
6 | Cc1sc2nc(NCCc3c[nH]c4ccc(Cl)cc34)[nH]c(=O)c2c1C | 62.2% | 22.3% | 60.2% | 31.1% | 7.63% (active) | 15.5% | 50.7% | 40.1% | 32.6% | 26.5% | 7.96% (active) | 19.6% | 23.5% | 63.8% | 32.3% | 29.2% | 50.4% | 42.3% | 26.5% | 70.1%
7 | Fc1cc2c(cc1Cl)N(c1ncnc3ccc(-c4ccc5n[nH]nc5c4)cc13)CC2 | 67.1% | 88.2% | 88.8% | 72.8% | 78.7% | 69.5% | 91.7% | 78.9% | 96% | 94.8% | 95.7% | 95% | 22.1% | 80% | 86.9% | 71.1% | 91.2% | 78.7% | 86% | 86.9%
8 | COCCOc1cc2ncnc(N3CCN(c4ncc(S(=O)(=O)N5CCCCC5)cn4)CC3)c2cc1OCCOC | 102% | 96.3% | 93.8% | 106% | 110% | 93.3% | 99.6% | 107% | 101% | 97.8% | 89.9% | 109% | 110% | 96.2% | 97.7% | 88.7% | 102% | 95.3% | 87.4% | 112%
9 | COc1cc2c(c(OC)c1OC)CCC(c1cccc(NC(=O)c3ccc(Br)cc3)c1)O2 (stereo not given) | 87.9% | 49.7% | 80.4% | 82.6% | 89% | 78.6% | 66.9% | 97.3% | 69.6% | 81.3% | 85.2% | 77.4% | 86% | 86% | 90% | 60.5% | 71.4% | 60.6% | 90.4% | 89.7%
10 | CC1(C)COB(OCC(C)(C)COB2OCC(C)(C)CO2)OC1 | 103% | 106% | 93.8% | 112% | 123% | 100% | 97.4% | 98.3% | 98.6% | 105% | 108% | 110% | 107% | 110% | 98.2% | 94.2% | 93.2% | 106% | 96% | 113%
11 | CC/C=C\C[C@H](O)C/C=C1/C(=O)C=C[C@@H]1C/C=C\CCCC(=O)N(C)C | 16.4% | 5.58% (active) | 8.29% (active) | 18.3% | -65.1% (active) | 16.6% | -1.42% (active) | 14.7% | -9.75% (active) | 5.92% (active) | -21.8% (active) | -71.5% (active) | 72.2% | 27.1% | -31% (active) | 2.37% (active) | -88.6% (active) | -31.6% (active) | -84.3% (active) | 21.5%
12 | N#Cc1c(-c2ccc(Cl)cc2)nc(NN2C(=O)c3ccccc3C2=O)nc1N1CCOCC1 | 107% | 97% | 109% | 105% | 107% | 99.3% | 101% | 101% | 108% | 101% | 112% | 108% | 84.6% | 94.1% | 106% | 110% | 101% | 101% | 102% | 117%
13 | C#CCOC(=O)/C=C/c1cn(-c2ccccc2)nc1-c1ccc(OC)cc1 | 95.1% | 16.8% | 107% | 57.1% | 73.7% | 87.9% | 94.1% | 89.4% | 87.5% | 98.8% | 94.1% | 83.2% | 66.6% | 99.5% | 83.1% | 83.4% | 92% | 85.4% | 83.6% | 115%
14 | COc1ccc(CN2c3ccccc3Sc3ccccc32)cc1F | 14.1% | 11% | 32.6% | 24.1% | 7.16% (active) | 38.8% | 12.4% | -6.34% (active) | 54.8% | -3.27% (active) | 15.9% | -4.41% (active) | 45.1% | 34.6% | 20.1% | 21.2% | 22.3% | 28.5% | 39.9% | 56.8%
15 | CC1CCN(CCOc2ccc(CNc3ccc4nc(CCC5CCCCC5)[nH]c4c3)cc2)CC1 | 50.9% | -0.866% (active) | -85.8% (active) | 0.0918% (active) | 2.71% (active) | 57.4% | -45.9% (active) | -67.9% (active) | -72.3% (active) | -63.1% (active) | -22.5% (active) | 10% | 59.7% | 62.3% | -11.2% (active) | 40.3% | -99% (active) | 56.8% | -85.7% (active) | -80.2% (active)
16 | CCn1cc(C(=O)O)c(=O)c2cc(F)c(N3CCN(CC(=O)Nc4ccc(S(=O)(=O)Nc5nccc(C)n5)cc4)C(C)C3)c(F)c21 (stereo not given) | 105% | 105% | 111% | 100% | 99% | 98.3% | 104% | 99.2% | 114% | 103% | 100% | 117% | 95.7% | 98.7% | 110% | 98% | -93.3% (active) | 94.2% | 95.6% | 107%

Reference: PubChem BioAssay (NCI)
